# Source: the supplement of paper PMC10933113
# Test system: KeratinoSens (HaCaT ARE-luciferase) cells;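 active = curve rank above 3; inactive = curve rank 0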
# Test: Nrf2/ARE luciferase activation call in qHTS KeratinoSens assay (1 = active, 0 = inactive)
row,Compound,Nrf2/ARE luciferase activation call
1,CC[N+]1(C)CCCC1.O=S(=O)([O-])C(F)(F)F,not active ARE inducer (skin sensitizer alert) (inactive)
2,CN(C)CCOC(c1ccc(Cl)cc1)c1ccccn1.O=C(O)/C=C\C(=O)O (centres undefined),not active ARE inducer (skin sensitizer alert) (inactive)
3,CC(CN(C)C)CN1c2ccccc2CCc2ccccc21.O=C(O)/C=C\C(=O)O (centres undefined),not active ARE inducer (skin sensitizer alert) (inactive)
4,Cc1ccsc1/C=C/C1=NCCCN1C.O=C(O)[C@@H](O)[C@@H](O)C(=O)O,not active ARE inducer (skin sensitizer alert) (inactive)
5,CC[n+]1ccccc1.O=S(=O)([O-])C(F)(F)F,not active ARE inducer (skin sensitizer alert) (inactive)
6,Cc1cc(C)[nH]c(=O)n1.O=C(Nc1ccc([N+](=O)[O-])cc1)Nc1ccc([N+](=O)[O-])cc1,not active ARE inducer (skin sensitizer alert) (inactive)
7,CCCCn1cc[n+](C)c1.O=S(=O)([O-])C(F)(F)F,not active ARE inducer (skin sensitizer alert) (inactive)
8,CN1CCN(CCCN2c3ccccc3Sc3ccc(Cl)cc32)CC1.O=C(O)/C=C\C(=O)O.O=C(O)/C=C\C(=O)O,not active ARE inducer (skin sensitizer alert) (inactive)
9,CCN(CC)CCOC(=O)C1(c2ccccc2)CCCC1.CCN(CC)CCOC(=O)C1(c2ccccc2)CCCC1.O=S(=O)(O)CCS(=O)(=O)O,not active ARE inducer (skin sensitizer alert) (inactive)
10,Nc1nc(N)nc(-c2cc(Cl)ccc2Cl)n1.O=C(O)/C=C\C(=O)O,not active ARE inducer (skin sensitizer alert) (inactive)
11,CCCC[n+]1ccccc1.O=S(=O)([O-])C(F)(F)F,not active ARE inducer (skin sensitizer alert) (inactive)
12,CCCC[n+]1ccc(C)cc1.O=S(=O)([O-])C(F)(F)F,not active ARE inducer (skin sensitizer alert) (inactive)
13,CN1Cc2c(N)cccc2C(c2ccccc2)C1.O=C(O)/C=C\C(=O)O (centres undefined),not active ARE inducer (skin sensitizer alert) (inactive)
14,C[C@H](N)[C@H](O)c1cccc(O)c1.O=C(O)[C@@H](O)[C@@H](O)C(=O)O,not active ARE inducer (skin sensitizer alert) (inactive)
15,CC1(C)S[C@@H]2[C@H](NC(=O)Cc3ccccc3)C(=O)N2[C@H]1C(=O)O.CC1(C)S[C@@H]2[C@H](NC(=O)Cc3ccccc3)C(=O)N2[C@H]1C(=O)O.c1ccc(CNCCNCc2ccccc2)cc1,not active ARE inducer (skin sensitizer alert) (inactive)
16,CCn1cc[n+](C)c1C.O=S(=O)([O-])C(F)(F)F,not active ARE inducer (skin sensitizer alert) (inactive)
17,CCOCC(O)COc1ccc(NC(=O)CC[S+](C)C)cc1.Cc1ccc(S(=O)(=O)[O-])cc1 (centres undefined),not active ARE inducer (skin sensitizer alert) (inactive)
18,CN(CCOc1ccc(CC2SC(=O)NC2=O)cc1)c1ccccn1.O=C(O)/C=C\C(=O)O (centres undefined),not active ARE inducer (skin sensitizer alert) (inactive)
19,CCN(CCCc1ccccc1)CCCc1ccccc1.O=C(O)CC(O)(CC(=O)O)C(=O)O,not active ARE inducer (skin sensitizer alert) (inactive)
20,CC(=O)c1ccc2c(c1)N(CCCN(C)C)c1ccccc1S2.O=C(O)/C=C\C(=O)O,not active ARE inducer (skin sensitizer alert) (inactive)
21,Nc1c2c(nc3ccccc13)CCCC2O.O=C(O)/C=C\C(=O)O (centres undefined),not active ARE inducer (skin sensitizer alert) (inactive)
22,CN(C)CCOC(C)(c1ccccc1)c1ccccn1.O=C(O)CCC(=O)O (centres undefined),not active ARE inducer (skin sensitizer alert) (inactive)

row,Compound,Nrf2/ARE luciferase activation call
1,O=C(O)c1ccc2ccccc2c1O.OCc1cc(C(O)CNCCCCCCOCCCCc2ccccc2)ccc1O (centres undefined),not active ARE inducer (skin sensitizer alert) (inactive)
2,NC[C@H](O)c1ccc(O)c(O)c1.O=C(O)C(O)C(O)C(=O)O.O=C(O)C(O)C(O)C(=O)O,not active ARE inducer (skin sensitizer alert) (inactive)
3,CCN(CC)C(=O)N1CCN(C)CC1.O=C(O)CC(O)(CC(=O)O)C(=O)O,not active ARE inducer (skin sensitizer alert) (inactive)
4,CCC(C(=O)OCCOCCN(CC)CC)c1ccccc1.O=C(O)CC(O)(CC(=O)O)C(=O)O (centres undefined),not active ARE inducer (skin sensitizer alert) (inactive)
5,C[C@@H](CN(C)C)CN1c2ccccc2Sc2ccccc21.C[C@@H](CN(C)C)CN1c2ccccc2Sc2ccccc21.O=C(O)[C@@H](O)[C@@H](O)C(=O)O,not active ARE inducer (skin sensitizer alert) (inactive)
6,CCOCCn1c(N2CCCN(C)CC2)nc2ccccc21.O=C(O)/C=C/C(=O)O.O=C(O)/C=C/C(=O)O,not active ARE inducer (skin sensitizer alert) (inactive)
7,CCCc1nc(C)c2c(=O)nc(-c3cc(S(=O)(=O)N4CCN(CC)CC4)ccc3OCC)[nH]n12.O=C(O)CC(O)(CC(=O)O)C(=O)O,not active ARE inducer (skin sensitizer alert) (inactive)
8,O=C(O)/C=C/C(=O)O.c1ccc(C(O[C@H]2CCCN(CCc3ccc4c(c3)OCO4)C2)c2ccccc2)cc1,not active ARE inducer (skin sensitizer alert) (inactive)
9,CN1CCC[C@@H]1CCO[C@](C)(c1ccccc1)c1ccc(Cl)cc1.O=C(O)/C=C/C(=O)O,not active ARE inducer (skin sensitizer alert) (inactive)
10,COc1cc(N)c(Cl)cc1C(=O)NC1CCN(Cc2ccccc2)CC1.O=C(O)/C=C\C(=O)O,not active ARE inducer (skin sensitizer alert) (inactive)
11,CO[C@@H]1COCC[C@@H]1[NH2+][C@@H]1CC[C@@](C(=O)N2CCc3ncc(C(F)(F)F)cc3C2)(C(C)C)C1.O=C([O-])CCC(=O)O,not active ARE inducer (skin sensitizer alert) (inactive)
12,CCCC[N+]1(C)CCCC1.O=S(=O)([O-])C(F)(F)F,not active ARE inducer (skin sensitizer alert) (inactive)
13,CCC[N+]1(C)CCCC1.O=S(=O)([O-])C(F)(F)F,not active ARE inducer (skin sensitizer alert) (inactive)
14,CCC1=C[C@@H]2C[N@](C1)Cc1c([nH]c3ccccc13)[C@@](C(=O)OC)(c1cc3c(cc1OC)N(C)[C@H]1[C@@](O)(C(=O)OC)[C@H](OC(C)=O)[C@]4(CC)C=CCN5CC[C@]31[C@@H]54)C2.O=C(O)C(O)C(O)C(=O)O.O=C(O)C(O)C(O)C(=O)O,active ARE inducer (skin sensitizer alert)
15,C[C@@H](C1=C(CCN(C)C)Cc2ccccc21)c1ccccn1.O=C(O)/C=C\C(=O)O,not active ARE inducer (skin sensitizer alert) (inactive)
16,CCN(C(=O)c1cc(C)cc(OC[C@H](C)Nc2ccncc2)c1)C(C)C.Cc1ccc(S(=O)(=O)O)cc1,not active ARE inducer (skin sensitizer alert) (inactive)
17,CCn1cc[n+](C)c1.Cc1ccc(S(=O)(=O)[O-])cc1,not active ARE inducer (skin sensitizer alert) (inactive)
18,CC(C)OC(=O)OCOP(=O)(CO[C@H](C)Cn1cnc2c(N)ncnc21)OCOC(=O)OC(C)C.O=C(O)C=CC(=O)O,not active ARE inducer (skin sensitizer alert) (inactive)
19,CN1C(C)(C)CCCC1(C)C.O=C(O)[C@@H](O)[C@H](O)C(=O)O,not active ARE inducer (skin sensitizer alert) (inactive)
20,Cn1c(=O)c2c(ncn2C)n(C)c1=O.O=C(O)CC(O)(CC(=O)O)C(=O)O,not active ARE inducer (skin sensitizer alert) (inactive)
21,CCCc1nn(C)c2c(=O)[nH]c(-c3cc(S(=O)(=O)N4CCN(C)CC4)ccc3OCC)nc12.O=C(O)CC(O)(CC(=O)O)C(=O)O,not active ARE inducer (skin sensitizer alert) (inactive)
22,NC(CO)(CO)CO.O=C(c1ccccc1)c1ccc2n1CC[C@H]2C(=O)O,not active ARE inducer (skin sensitizer alert) (inactive)
